Our source for the composite z-score values is PubChem BioAssay.

The experiment relates to wheat germ agglutinin (Triticum aestivum), Alexa647-labelled. As to the kind of experiment: Alexa647-WGA lectin binding to printed small molecules – biochemical, small-molecule microarray, 635/667 nm fluorescence, artefact control for SMM control-protein annotation, profiling panel (AID 1140).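 Note: score merges 667 nm feature emission with signal to noise over triplicate slides.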 The note with it: WGA-A647 binding, 635 nm fluorescence, higher = more signal.
`CO[C@@H]1COC(=O)[C@@H]2CCCN2C(=O)[C@@H](C)COC(=O)[C@H](COCc2ccccc2)NC(=O)CC=C[C@H]1C` came in with a composite z-score of -0.07. In the case of `C#CCCCON=C1C[C@@H](O)[C@@H](O)[C@@H]2[C@@H]3C(=O)N([C@@H](C)c4ccccc4)C(=O)[C@@H]3CC[C@H]12`, the composite z-score was found to be 0.203. In turn, `COCCCNC(=O)[C@@]1(C)c2ccccc2C(=O)N(Cc2ccc(OC(F)(F)F)cc2)[C@H]1c1ccc(CO)cc1` gave a composite z-score of -1.18. The same measure for `C=COC[C@H]1CN2[C@@H](CC[C@@H](C)[C@@H]2c2ccc(Br)cc2)C(=O)O1`: 0.276; for `CC(CCN1CCCCc2nc(C)c(C)cc21)=NOC(C)CN1CCCc2nc(C)c(C)cc21` (stereo unspecified): 0.766; for `CC(C)=NOCc1ccc(-c2cc(-c3ccccc3)no2)cc1`: -0.477. The result for `CCc1cc2c(nc1CC)CCN(CCC(C)=NOC[C@@H](O)[C@H]1O[C@@H]3OC(C)(C)O[C@@H]3[C@H]1O)C2` reads 0.878; that for `COc1cccc([C@H]2Oc3ccc(OC)cc3C(=NO[C@H](C)c3cn([C@@H]4COC[C@H]4O)nn3)[C@@H]2O)c1`, 0.0665. Regarding `O=C(NN=C1C[C@@H](O)[C@@H](O)[C@@H]2[C@@H]3C(=O)N(c4ccc(F)cc4F)C(=O)[C@@H]3CC[C@@H]12)OCc1ccccc1`, the composite z-score is 0.336. The same measure for `CCOC(=O)[C@H](Cc1ccccc1)NC(=O)CCC1CC(OC(=O)NCc2ccc3c(c2)OCO3)CC2(CCCC(COC(=O)NCc3cccc(C(F)(F)F)c3)O2)O1` (stereo partly specified): 0.229. Compound `C[C@@H](c1ccccc1)N1C(=O)[C@H]2[C@H]3[C@H](O)C=CC(=O)[C@@H]3CC[C@H]2C1=O` registered a composite z-score of 0.204.
